This is a sample that favours compounds with a hit; in the whole collection about 2.8% have one here.
FXN GAA850 act – increases GAA850 frataxin promoter reporter activity. AID 540364. activation, % at 6 µM. 360,000 compounds, 0.56% hits. HEK293 lucGAA850 FXN promoter luciferase reporter, 24 h; percent of 10 µM SAHA response;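 active = activation above the average of all compounds screened plus 3 SD, cutoff fixed separately per campaign, cut at about 7.5% in these data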;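 also: 0% = DMSO wells and 100% = 10 µM SAHA wells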
Wnt act – activates Wnt/beta-catenin signaling in a reporter cell assay. activator, plate reader. activation, % at 9.35 µM. 300,000 compounds, 1.2% hits. AID 743398; in the data active = activation above about 30%, passing the limit was not always enough; inconclusive = no clear call, values can overlap the other calls;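 also: 0% = neutral control wells and 100% = positive control wells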
MITF TRPM1 HTS – increases MITF-driven TRPM1 promoter luciferase signal; SK-MEL-5 TRPM1-promoter luciferase, 24 h; % of positive control, neutral wells = 0; activation, % at 12.5 µM; 300,000 compounds, 0.75% hits;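 active = mean activation of at least 80% with every replicate also reaching 80%; inconclusive = mean reaches 80% but some replicate falls short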;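 also: 0% = neutral control wells and 100% = parthenolide positive control wells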
esBAF inh – SWI/SNF esBAF complex inhibition | mouse ES cells, Bmi1-luciferase knock-in reporter, 24 h; 100% = twice the neutral-well signal | reporter increase, % at 12.5 µM | 350,000 compounds, 2% hits | AID 602393; in the data active = activation above about 40%; inconclusive = no clear call, values can overlap the other calls;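 also: 0% = median of the plate's neutral control wells and 100% = double that signal; a rise in the Bmi1 reporter signal indicates esBAF inhibition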
Numbers without * were called inactive; ? = inconclusive; / = no result given.

SMILES	FXN GAA850 act	Wnt act	MITF TRPM1 HTS	esBAF inh
O=C(O)CCc1ccc(-c2ccccc2)n1-c1cccc(C(=O)O)c1	1.6	?	10.8	38.9
CCS(=O)(=O)Nc1ccc2c(c1)OC[C@H](C)NC[C@@H](C)[C@@H](OC)CN(C)C2=O	/	/	/	-0.6
CC(C)NC(=O)N(C)C[C@H]1OCCCC[C@@H](C)Oc2ccc(NS(=O)(=O)c3cccs3)cc2C(=O)N([C@H](C)CO)C[C@H]1C	/	/	/	-3.9
O=C(Nc1ccc(F)cc1)N[C@H]1CC[C@H](CC(=O)N2CCOCC2)O[C@H]1CO	/	/	/	1.5
CCOc1ccc(NC(=O)c2ccc3nccnc3c2)cc1	3.2	/	89.1*	/
C[C@@H]1CN([C@@H](C)CO)C(=O)c2cc(NC(=O)Nc3ccc4c(c3)OCO4)ccc2O[C@H]1CN(C)Cc1ccc(Oc2ccccc2)cc1	/	/	/	-12.1
CN(CC(=O)Nc1cccc(F)c1)C(=O)c1sc2ccccc2c1Cl	2.2	-5.1	16.0	61.5*
COC(=O)c1sc(NC(=O)COc2ccccc2)nc1C	4.0	/	56.5	-1.2
Cc1nn(-c2ccccc2)c(C)c1C(=O)OCC(=O)Nc1ccccc1F	3.8	43.7*	100.2*	36.5
CC(=O)NC1CCC(OC(=O)Nc2ccccc2)CC1 (stereo unspecified)	2.3	2.3	37.3	53.1*
CCCN1C[C@@H](C)[C@@H](OC)CN(C)C(=O)c2cc(NS(C)(=O)=O)ccc2OC[C@@H]1C	/	/	/	-5.7
CCCC#Cc1cnc2c(c1)C(=O)N([C@H](C)CO)C[C@H](C)[C@H](CN(C)S(C)(=O)=O)O2	/	/	/	0.0
COCCNc1nc(C)cc(-c2cc(C(=O)Nc3ccccc3)on2)n1	-1.5	/	14.3	-5.1
COc1ccc(C(=O)/C=C/c2ccccc2OC)c(OC(=O)c2ccc([N+](=O)[O-])cc2)c1	3.6	37.7*	12.5	/
COc1ccc(S(=O)(=O)N(C)C[C@H]2Oc3ncc(/C=C/c4ccccc4)cc3C(=O)N([C@@H](C)CO)C[C@@H]2C)cc1	/	/	/	-0.9
Nc1cnc(Nc2ccc(Br)cc2)nc1N	2.2	1.5	71.9	52.7*
O=C(Nc1ccccc1)Nc1nnc(-c2ccccc2)s1	0.7	32.9*	/	50.5*
COc1ccc(-c2c(C)nn(-c3ccccc3)c2N)cc1OC	2.6	/	1.8	0.2
CN(C)CCCNC(=O)[C@H]1[C@H](CO)[C@H]2Cn3c(ccc(-c4ccncc4)c3=O)[C@@H]1N2C(=O)C1CC1	/	/	/	2.9
COc1ccc(C(=O)/C=C/c2ccc(OC)cc2OC)c(O)c1	2.4	0.7	93.4*	88.1*
CCNC(=O)[C@@H]1[C@@H](CO)[C@@H]2Cn3c(ccc(-c4ccccc4)c3=O)[C@@H]2N1Cc1ccc2c(c1)OCO2	/	/	/	2.9
Cc1ccccc1Nc1nc(N)nc(CSc2ccc(F)cc2)n1	4.5	17.2	89.2*	?
CCOC(=O)c1sc2nc3c(cc2c1N)COC(C)(CC)C3 (stereo unspecified)	3.5	57.6*	/	9.5
O=C(C[C@@H]1C[C@@H]2c3cc(NC(=O)C4CCOCC4)ccc3O[C@@H]2[C@H](CO)O1)NC1CCCC1	/	/	/	5.8
CC1CCc2nc(/C(C#N)=C/c3cccnc3)sc2C1 (stereo unspecified)	0.1	/	85.1*	/
SMILES	FXN GAA850 act	Wnt act	MITF TRPM1 HTS	esBAF inh
Cc1cccc(C)c1NC(=O)CN	2.4	44.8*	-3.6	-7.7
N/C(=N\OC(=O)c1ccc(F)cc1)c1cccc([N+](=O)[O-])c1	3.0	15.8	86.5*	32.5
c1ccc2c(c1)ncn2CCCOc1ccc2c(c1)CCC2	1.8	37.7*	/	-4.1
COc1ccc(/C=C/C(=O)c2ccc(C(=O)/C=C/c3ccc(OC)c(OC)c3)cc2)cc1OC	5.7	-13.3	-10.8	8.2
O=C(COc1ccc(Cl)cc1Cl)NC1CCSC1=O (stereo unspecified)	2.8	/	93.5*	14.0
O=C(/C=C/c1ccccc1)Nc1cccnc1	3.2	38.7*	/	31.0
Cc1c(OC(C)C(=O)N[C@H](C(=O)O)c2ccccc2)ccc2c3c(c(=O)oc12)CCCC3 (stereo partly specified)	-1.2	-1.6	-5.5	0.6
CCOc1ccc2nc(NC(=O)CSc3ccc(Cl)cc3)sc2c1	0.7	5.3	19.2	/
CCC1CCc2sc(C(=O)NNC(=S)NCC3CCCO3)cc2C1 (stereo unspecified)	1.9	-0.1	8.5	5.8
O=C(C[C@@H]1C[C@@H]2c3cc(NS(=O)(=O)c4ccccc4)ccc3O[C@@H]2[C@H](CO)O1)N1CCOCC1	/	/	/	-0.1
COc1ccc(C(=O)Nc2ccc3c(c2)C(=O)N(C)C[C@@H](OC)[C@H](C)CN(C(=O)C2CC2)[C@H](C)CO3)cc1	/	/	/	1.5
Cc1noc(C)c1S(=O)(=O)N(C)C[C@@H]1Oc2ccc(NS(=O)(=O)c3ccc(F)cc3)cc2C(=O)N([C@@H](C)CO)C[C@@H]1C	/	/	/	0.3
O=C1Nc2ccccc2/C1=C/c1cnc(-c2ccccc2)[nH]1	5.5	41.3*	/	?
O=C(Nc1nc(-c2ccc3c(c2)OCCO3)cs1)c1ccco1	2.4	?	53.7	-3.1
Cc1cc2ncc(-c3ccc(Cl)cc3)c(N)n2n1	3.2	12.5	?	62.0*
C[C@@H]1CCCCO[C@H](CN(C)C(=O)Nc2ccccc2)[C@@H](C)CN([C@@H](C)CO)C(=O)c2cc(NS(C)(=O)=O)ccc2O1	/	/	/	-4.0
COc1ccc(C)c2sc(=NC(=O)c3ccccc3)n(C)c12	3.6	?	/	51.1*
O=C(Nc1ccc(N2CCN(C(=O)c3ccccc3)CC2)cc1)c1cccnc1	-0.4	-1.6	2.5	-1.8
CCc1ccc(NC(=S)N2CCCC2)cc1	2.2	21.4	41.1	49.0*
CCC1Oc2ccccc2C(=O)N(CC(=O)c2ccc3c(c2)OCCO3)C1=O (stereo unspecified)	4.8	-4.1	52.0	68.7*
O=C(C[C@@H]1CC[C@H](NC(=O)c2cccc(F)c2)[C@H](CO)O1)Nc1nccs1	/	/	/	3.9
Cc1cc(NC(=S)NC(=O)CC(C)C)ccc1Br	3.2	8.6	57.3	57.9*
c1ccc(CSc2nnc(NC3CCCCC3)s2)cc1	4.3	42.2*	/	/
Cc1ccc(C(=O)Nc2ccc(S(=O)(=O)N3CCOCC3)cc2)cc1Br	0.5	41.4*	/	/
O=C(Nc1nc2cc3c(cc2s1)OCO3)C1CC1	2.6	0.1	64.3	/
SMILES	FXN GAA850 act	Wnt act	MITF TRPM1 HTS	esBAF inh
CCCC(=O)Nc1cccc(NC(=O)c2ccc3c(c2)OCCO3)c1	0.5	7.0	41.9	43.4*
Cc1noc(C)c1NC(=O)Nc1cccc2c1O[C@H](CN(C)C(=O)Nc1ccc3c(c1)OCO3)[C@@H](C)CN([C@@H](C)CO)C2=O	/	/	/	0.5
COc1cc(NC(=O)C2=C(N3CCOCC3)/C(=C/c3ccc(Cl)cc3)CC2)cc(OC)c1OC	1.5	/	-3.8	/
CCOC(=O)N1CCN(C(=O)c2ccc3nc(N4CCCCC4)sc3c2)CC1	4.3	/	-1.6	/
CCOC(=O)C1(Cc2cccc(Cl)c2)CCCN(C(=O)c2cc(C)on2)C1 (stereo unspecified)	2.2	12.5	23.2	52.9*
O=C(O)c1ccc(/C=C(\c2nc3ccccc3[nH]2)c2nc3ccccc3s2)cc1	3.4	41.6*	-7.2	/
Cc1cccc(N(C(=O)Cc2cccs2)C(C(=O)NC2CCCC2)c2ccncc2)c1 (stereo unspecified)	2.9	4.7	13.9	2.4
Cc1ccc(S(=O)(=O)Nc2ccc3c(c2)C(=O)N([C@@H](C)CO)C[C@H](C)[C@@H](CN(C)C)OCCCC[C@@H](C)O3)cc1	/	/	/	-5.2
